# Test results taken from PubChem BioAssay AID2147 (National Center for Advancing Translational Sciences (NCATS), 2009).
# Where “and” joins values, the source holds several entries; their conditions need not be identical. Identical values can stand only once. The campaign covered roughly 230,000 compounds. About 3,600 (1.6%) were called active. About 15% were inconclusive and are not listed. The call rests on the fitted dose curve; in most records, active means well fitted inhibition curve with a large enough effect (not every such curve was filed as active); inconclusive means small, poorly fitted or top-dose-only effect, or another doubt; inactive means no such curve, though single readings can be large or run the other way. What follows is part of a selection rich in actives, with near analogues and random picks from the rest.
# Target: Lysine-specific demethylase 4E (Homo sapiens) (UniProt B2RXH2)
# Sequence (B2RXH2 1-337 limits assumed): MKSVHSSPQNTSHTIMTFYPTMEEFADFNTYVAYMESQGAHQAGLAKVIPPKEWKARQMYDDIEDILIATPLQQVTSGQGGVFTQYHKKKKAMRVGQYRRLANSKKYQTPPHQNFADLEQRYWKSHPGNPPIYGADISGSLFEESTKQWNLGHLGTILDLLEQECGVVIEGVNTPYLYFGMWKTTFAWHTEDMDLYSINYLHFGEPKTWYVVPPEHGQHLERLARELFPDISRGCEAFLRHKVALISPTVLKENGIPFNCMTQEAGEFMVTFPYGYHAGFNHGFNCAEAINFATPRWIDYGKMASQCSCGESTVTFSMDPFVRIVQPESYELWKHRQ
# Test: qHTS Assay for Inhibitors of Human Jumonji Domain Containing 2E (JMJD2E)
# Settings: JMJD2E catalytic domain, FDH-coupled NADH fluorescence (FDH is formaldehyde dehydrogenase); series mostly up to 57.1 µM; activity change, negative = inhibition: at the top concentration
# Further: nearly all actives have a fitted effect of over 50% in size.
# Potency means the concentration at half of the fitted maximal effect.
# 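Wherever activity change, negative = inhibition is given: 0% = wells with enzyme and -100% = buffer wells without enzyme.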
Structure (SMILES),"activity change, negative = inhibition",Potency
Cc1c(C)c(C)c2[nH]c(=S)[nH]c2c1C,5.54% (inactive),
O=S(=O)(Nc1n[nH]c(C(F)(F)F)n1)c1ccccc1,-3.67% (inactive),
O=C(COC(=O)c1ccc2c(c1)OCCO2)NCc1ccccc1,4.35% (inactive),
O=c1ccnc(Nc2ccc(Cl)cc2)[nH]1,3.06% (inactive),
CNCC(O)c1ccc(O)c(O)c1 (configuration not stated),,20 µM (active) and 14.1 µM (active)
CC#CC[N+](C)(C)CCCCCC,8.38% (inactive),
O=C(CSc1nnnn1-c1ccc(O)cc1)c1ccc(F)cc1,-21.2% (inactive),
CN(C)S(=O)(=O)c1cccc(C(=O)Nc2cccnc2)c1,-1.43% (inactive),
O=C(NCC(c1cccs1)N1CCOCC1)c1cc(-c2ccccn2)nc2ccccc12 (configuration not stated),-21.6% (inactive),
O=C(N/N=C/c1ccc([N+](=O)[O-])o1)c1cccc(S(=O)(=O)N2CCOCC2)c1,-14.5% (inactive),
Cc1cc(-c2nnc(CCC(=O)NC(c3ccccc3)c3ccccc3)o2)no1,-3.52% (inactive),
Cc1cc(N2CCN(c3ccccc3)CC2)nc(N2CCOCC2)n1,3.11% (inactive),
O=c1oc2c(CN3CCCCC3)c(O)ccc2c2c1CCCCC2,,3.16 µM (active)
COc1ccc(N2CCN(Cc3nnc(-c4ccccc4)o3)CC2)cc1,3.96% (inactive),
CC(C)CCNC(=O)C1CCC(CNc2c(N3CCC(C)CC3)c(=O)c2=O)CC1 (configuration not stated),1.04% (inactive),
O=C(NC(=O)N1CCSCC1)c1c(Cl)cccc1Cl,-0.9% (inactive),
NC(=O)COc1ccc(NC(=O)c2ccccc2-c2ccccc2)cc1,-9.16% (inactive),
O=C(Nc1ccccc1)N1CCN(C2c3ccccc3-c3ccccc32)CC1,1.98% (inactive),
O=c1cc(-c2ccc(O)c(O)c2)oc2cccc(O)c12,,20 µM (active)
CCOC(=O)C1=C(c2ccccc2)NC(=S)NC1c1ccc(Cl)cc1 (configuration not stated),-5.72% (inactive),
COc1cccc([C@@H]2Oc3ccc(Br)cc3C(=O)[C@H]2OC(=O)NCCc2ccc(OC)c(OC)c2)c1,,14.1 µM (active)
CCOC(=O)/C(C#N)=C/c1ccc(N2CCCCC2)cc1,-5.46% (inactive),
O=C(N/N=C/c1ccc(O)c(O)c1)C1c2ccccc2Oc2ccccc21,,14.1 µM (active)

Structure (SMILES),"activity change, negative = inhibition",Potency
Cc1ccc(C)c(SCc2nc3sc(C(=O)O)c(C)c3c(=O)[nH]2)c1,-5.22% (inactive),
Cn1c(SCC(=O)Nc2ccc(Cl)cc2)nc(O)cc1=O,1.98% (inactive),
O=c1cnnc(Nc2ccccc2)[nH]1,3.57% (inactive),
COc1ccc(OC)c(-n2c(-c3ccn[nH]3)n[nH]c2=S)c1,3.77% (inactive),
CCN(CC)c1ccc(/C=N/Nc2nc(C)cc(C)n2)c(O)c1,-10.7% (inactive),
CCCc1nc2ccccc2c(=O)n1/N=C/c1ccc(O)c(O)c1,,12.6 µM (active)
CCn1c2ccccc2c2cc(NC(=O)Nc3ccc([N+](=O)[O-])cc3C)ccc21,-7.5% (inactive),
O=C(c1cccnc1)N(c1cc2sc(=O)oc2c2ccccc12)S(=O)(=O)c1ccccc1,,14.1 µM (active)
COCCNC(=O)/C(C#N)=C/c1cccc(OCc2ccccc2)c1,-8.01% (inactive),
COC(=O)C1=C(N)Oc2cc(C)[nH]c(=O)c2C1c1ccc(Cl)cc1 (configuration not stated),8.59% (inactive),
CCOC(=O)NC(=O)/C(C#N)=C\c1ccccc1,8.09% (inactive),
COc1ccc(OCc2n[nH]c(=S)n2N)cc1,,15.8 µM (active)
ON=C1/C(=N\O)CC2(C/C1=N/O)OCCO2,,7.08 µM (active)
Cc1oc(C(N)=O)cc1COc1ccc(C(N)=O)cc1,-2.19% (inactive),
Cc1nc2ccccc2n1CC(=O)N/N=C/c1cccnc1,-7.57% (inactive),
COCCNc1nc(-c2ccccc2)nc2c1oc1ccccc12,-8.99% (inactive),
Cc1nnc(N/N=C/c2cccs2)[nH]c1=O,-7.79% (inactive),
O=C(NC(=S)Nc1ccc(S(=O)(=O)N2CCOCC2)cc1)c1ccccc1[N+](=O)[O-],-2.52% (inactive),
Cn1c(CSCC(=O)Nc2ccccc2)nnc1SCc1ccccc1,-1.73% (inactive),
Cc1cc(=O)[nH]c(SCC(N)=O)c1C#N,0.748% (inactive),
Nc1nc(Nc2ccccc2)nc(NCCO)c1[N+](=O)[O-],0.417% (inactive),
Cc1nnc(N/N=C/c2ccccn2)[nH]c1=O,,7.94 µM (active)
CC(C)C[C@@H](CC(=O)N[C@@H](CCC(=O)O)CC(=O)O)NC(=O)[C@@H]1CCCC[C@H]1NC(=O)C[C@@H](NC(=O)C[C@H](CO)NC(=O)[C@@H]1CCCC[C@H]1N)C(C)C,6.67% (inactive),

Structure (SMILES),"activity change, negative = inhibition",Potency
Cc1ccnc(SCC(N)=O)n1,0.789% (inactive),
CCOC(=O)c1c(C)[nH]c(=S)c(C#N)c1-c1ccccc1,-6.99% (inactive),
COc1ccc(C2C(C#N)=C(/N=C/N3CCOCC3)OC3=C2C(=O)CC(C)(C)C3)cc1OC (configuration not stated),9.69% (inactive),
COCc1ccc(C(=O)N2CCc3c([nH]c4ccccc34)C2c2ccccn2)s1 (configuration not stated),,inactive
COc1ccc(NS(=O)(=O)c2ccc(O)c(C(=O)OCC(=O)NC3CCCCC3)c2)cc1,-4.29% (inactive),
Cc1ccc(-c2nc(-c3cccnc3)sc2CC(=O)Nc2ccc(C)c(Cl)c2)cc1,,15.8 µM (active)
O=S(=O)(NCCc1csc(-c2ccccc2)n1)c1cccnc1,-8.14% (inactive),
Cc1ccc(NC(=O)c2ccn(C(=O)Nc3ccccc3)n2)c(C)c1,0.815% (inactive),
Cc1nc2cccnc2nc1C,1.81% (inactive),
Nc1nc(Sc2ncccc2[N+](=O)[O-])n[nH]1,2.63% (inactive),
COc1c(O)cc2oc(-c3ccc(O)c(O)c3)cc(=O)c2c1O,,10 µM (active)
CC1=NCCN1S(=O)(=O)c1cccc([N+](=O)[O-])c1,-1.96% (inactive),
Cc1c([N+](=O)[O-])c(N)nn1C,5.36% (inactive),
O=c1c(-c2ccc(Cl)cc2)[n+]([O-])c2ccccc2n1OCc1nc2ccccc2[nH]1,-4.14% (inactive),
O=C(CCCCCNC(=O)c1ccccc1)N/N=C/c1ccccc1,-2.53% (inactive),
COc1ccccc1NC(=S)N1CCN(C(c2ccccc2)c2ccccc2)CC1,12.1% (inactive),
CCOC(=O)c1c(C)oc(C)c(C(=O)OCC)c1=O,5.03% (inactive),
COc1ccc(C2CC(c3ccccc3)=NN2C(=O)CSc2nccc(=O)[nH]2)cc1 (configuration not stated),3.32% (inactive),
O=[N+]([O-])c1ccccc1NCc1ccc(Cl)cc1,-2.51% (inactive),
Oc1ccc(CNc2ccccc2O)cc1,,15.8 µM (active)
O=C1CCCC(O)=C1N=Nc1ccc(S(=O)(=O)N2CCOCC2)cc1,-24.2% (inactive),
